Screening results from PubChem.
An excerpt weighted towards active compounds, which were near 18% of everything screened.
TDP1 cell noCPT: qHTS for Inhibitors of human tyrosyl-DNA phosphodiesterase 1 (TDP1): qHTS in cells in absence of CPT | Potency, µM (titrated, usually from 46.2 µM), usual class: inhibitors | hit rate 15% among 420,000 | DT40 Tdp1-/- hTDP1 cells, no CPT, ATP luminescence, 48 h; also: nearly all actives have a fitted effect of over 55% in size
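Chicken DT40 Tdp1-/- cells complemented with human TDP1, screened without camptothecin (DMSO vehicle only), 400 cells/well. Compounds pin-transferred, cells incubated at 37 °C for at least 48 hr. Growth read as ATP-dependent luminescence (CellTiter-Glo, 30 min at RT).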
RORgamma inh: blocks mouse ROR gamma transcriptional activity; P51450; Potency, µM (top dose mostly 53.6 µM), most hits filed as inhibitors; Drosophila S2 Gal4-RORgamma UAS-luciferase reporter, 20 h; hit rate 5.4% among 310,000; also: nearly all actives have a fitted effect of over 60% in size
Target sequence (P51450 whole entry, looked up, the tested form may be a part): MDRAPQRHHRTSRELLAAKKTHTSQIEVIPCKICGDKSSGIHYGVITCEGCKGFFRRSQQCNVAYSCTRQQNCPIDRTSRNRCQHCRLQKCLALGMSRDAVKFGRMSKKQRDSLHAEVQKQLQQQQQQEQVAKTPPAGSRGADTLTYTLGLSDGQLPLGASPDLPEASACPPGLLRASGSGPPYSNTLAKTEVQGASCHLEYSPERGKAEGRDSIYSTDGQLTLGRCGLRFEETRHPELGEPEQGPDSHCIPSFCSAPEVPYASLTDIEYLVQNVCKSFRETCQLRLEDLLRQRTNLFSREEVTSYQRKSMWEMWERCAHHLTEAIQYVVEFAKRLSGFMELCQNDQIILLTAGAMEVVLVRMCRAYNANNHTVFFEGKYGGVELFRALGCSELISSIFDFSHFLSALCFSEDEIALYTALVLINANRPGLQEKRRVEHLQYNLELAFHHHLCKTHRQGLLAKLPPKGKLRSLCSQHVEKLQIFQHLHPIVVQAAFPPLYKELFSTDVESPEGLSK
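Drosophila S2 cells stably expressing Gal4-DBD/mouse RORγ fusion under metallothionein promoter plus UAS-luciferase; compound 1 h, then 700 uM CuSO4 induction for 20 h at ambient temperature; inhibition read as reduced luminescence.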
VP16 counter: inhibits Gal4-VP16 luciferase reporter, ROR gamma counter-screen | Potency, µM (doses to about 53.6 µM), usual class: inhibitors | AID 2546 | hit rate 3.5% among 310,000 | Drosophila S2 Gal4-VP16 UAS-luciferase, luminescence, 20 h;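 also: Gal4-VP16 expression switched on by copper sulfate through the metallothionein promoter; nearly all actives have a fitted effect of over 50% in size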
TDP1 cell CPT: DT40-hTDP1 cell growth loss with CPT; chicken DT40 Tdp1-/-;hTDP1 cells + 20 nM CPT, ATP luminescence, 48 h; Potency, µM (top dose mostly 46.2 µM), most hits filed as inhibitors; hit rate 12% among 420,000; AID 686979; also: nearly all actives have a fitted effect of over 55% in size
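Chicken DT40 Tdp1-/- cells stably complemented with human TDP1 were seeded at 400 cells/well in medium containing 20 nM camptothecin, exposed to pin-transferred compounds, and grown at 37 °C for at least 48 hr. Viability was read as ATP luminescence.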
IL-1B inflam inh: inhibitors of inflammasome signaling (IL-1 beta secretion); hit rate 4.7% among 360,000; activity change, % at 57.5 µM; AID 743279; THP-1 LPS/ATP IL-1B secretion, AlphaLISA, 16 h; active compounds read low; in the data active = activity change below about -50%; inconclusive = mostly about -30% to -49%
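Secreted IL-1B measured by AlphaLISA bead assay after 16 h compound exposure of THP-1 cells; compounds (final up to 57.5 uM) added 1 h before LPS (250 ng/mL) and ATP (1.25 mM) stimulation; lower signal means less secretion.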
LDHA block: blocks human lactate dehydrogenase A; hit rate 0.15% among 480,000; activity change, % (values are at about 110 or 230 µM); purified LDHA, NADH/diaphorase-resazurin fluorescence; active compounds read low; AID 1347041; P00338; in the data active = activity change below about -30%; inconclusive = mostly about -25% to -30%
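Resorufin fluorescence (ex540/em590), read at 0 and 20 min after diaphorase/resazurin addition, reports the NADH left after a 5 min room-temperature reaction of 2 nM human LDH5 with 0.06 mM NADH and 0.2 mM pyruvate.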
Hits are given with their value; [ ] = another dose, or the depositor's remark. Unless noted, calls follow the shape of the dose curve; as a rule, active = well fitted curve in the direction sought with a large enough effect; inconclusive = small, poorly fitted or top-dose-only effect, or another doubt; inactive = no such curve, though single readings can be large; an effect the other way counts as inactive or inconclusive.

For CC(=NNc1nc2ccccc2o1)c1cc2ccccc2cn1 the results were TDP1 cell noCPT 0.13µM, TDP1 cell CPT 0.13µM, IL-1B inflam inh -102 and LDHA block inactive.
`CC(C)n1c(SCc2ccccc2F)nc2c1c(=O)n(C)c(=O)n2C` gave TDP1 cell noCPT 25.9µM, RORgamma inh inactive, VP16 counter inactive, TDP1 cell CPT 20.6µM, IL-1B inflam inh inactive and LDHA block inactive.
Screening Cc1nc2c(OCc3ccc(F)cc3)cccn2c1N(C)C(=O)CCC1CCCC1 returned TDP1 cell noCPT 23.1µM, TDP1 cell CPT inconclusive, IL-1B inflam inh inactive and LDHA block inactive.
Screening O=C(c1cnc2c(cnn2Cc2ccccc2)c1)N1CCCc2ccccc21 returned LDHA block inactive.
COc1ccc(-c2cc3ccccc3n2CC(O)CN2CCCCC2)cc1 (configuration not stated) was read as TDP1 cell noCPT inactive, RORgamma inh inactive, VP16 counter inactive, TDP1 cell CPT inactive, IL-1B inflam inh inactive and LDHA block inactive.
Screening CC(Nc1nc(-c2ccncc2)nc2ccccc12)c1ccccc1 (configuration not stated) returned TDP1 cell noCPT 18.4µM, RORgamma inh inconclusive, VP16 counter inactive, TDP1 cell CPT 18.4µM, IL-1B inflam inh inactive and LDHA block inactive.
O=C(N/N=C/c1ccncc1)NC12CC3CC(CC(C3)C1)C2 was read as TDP1 cell noCPT inconclusive, RORgamma inh inactive, VP16 counter inactive, TDP1 cell CPT inactive, IL-1B inflam inh inactive and LDHA block inactive.
`CCOC(=O)C1CCCN(C(=O)COc2ccc(C(C)(C)C)cc2)CC1` (configuration not stated) gave TDP1 cell noCPT 15µM, TDP1 cell CPT 21µM, IL-1B inflam inh inactive and LDHA block inactive.
Screening COc1ccc(C(=O)NCC2CCCO2)cc1 (configuration not stated) returned TDP1 cell noCPT inactive, RORgamma inh inactive, VP16 counter inactive, TDP1 cell CPT inactive, IL-1B inflam inh inactive and LDHA block inactive.
For O=C(NNC1=Nc2cccc3cccc1c23)c1ccccc1Br the results were TDP1 cell noCPT inconclusive, RORgamma inh 0.71µM, VP16 counter 1.1µM, TDP1 cell CPT inconclusive, IL-1B inflam inh inconclusive and LDHA block inactive.
CCOC(=O)c1sc2ccccc2c1S(=O)(=O)N1CCN(c2ccccc2)CC1 was read as TDP1 cell noCPT inconclusive, TDP1 cell CPT inconclusive and LDHA block inactive.
COc1ccc(C(=O)CC(=O)C(=O)Nc2ccccc2OC)cc1 was read as TDP1 cell noCPT inconclusive, RORgamma inh 5.6µM, VP16 counter 4.5µM, TDP1 cell CPT inconclusive, IL-1B inflam inh inactive and LDHA block inactive.
`Cc1cc(C)nc(Nc2nc3ccccc3o2)n1` gave TDP1 cell noCPT inconclusive, RORgamma inh inactive, VP16 counter inactive, TDP1 cell CPT inactive, IL-1B inflam inh -76 and LDHA block inactive.
Cc1cccc(NC(=O)c2nc[nH]c2C(=O)N[C@H](C)CO)c1 was read as TDP1 cell noCPT inactive, TDP1 cell CPT inactive, IL-1B inflam inh inactive and LDHA block inactive.
`O=C(O)c1coc(Br)c1` gave LDHA block inactive.
`O=C(Nc1ccc2oc(-c3cccc4ccccc34)nc2c1)c1ccc2c(c1)OCCO2` gave LDHA block inactive.
For CC1CCN(C(=O)CN2C(=O)NC(C)(c3ccc4ccccc4c3)C2=O)CC1 (configuration not stated) the results were TDP1 cell noCPT 16.4µM, TDP1 cell CPT 18.4µM, IL-1B inflam inh inactive and LDHA block inactive.
For O=C(c1cc2nc(-c3ccccc3)cc(-c3ccccc3)n2n1)N1CCN(C(=O)c2ccco2)CC1 the results were TDP1 cell noCPT 15µM, RORgamma inh inactive, VP16 counter inactive[0.365 µM], TDP1 cell CPT 23µM, IL-1B inflam inh inconclusive and LDHA block inactive.
Screening Cc1c(-c2ccc(Cl)cc2)c(=O)oc2c(CN3CCN(C)CC3)c(O)ccc12 returned TDP1 cell noCPT 23µM, TDP1 cell CPT inconclusive and LDHA block inactive.
Screening CCc1ccc(C(=O)Nc2ccc(N(C)C)cc2)cc1 returned LDHA block inactive.
For C/C(=N\NC(=S)NCCc1ccccc1)c1cccc(Br)c1 the results were TDP1 cell noCPT inconclusive, RORgamma inh 4.5µM, VP16 counter inconclusive, TDP1 cell CPT inconclusive, IL-1B inflam inh inactive and LDHA block inactive.
Screening CC(C)c1nnc(NC(=O)c2ccc(N3C(=O)CCC3=O)cc2)s1 returned TDP1 cell noCPT inactive, RORgamma inh inactive, VP16 counter inactive, TDP1 cell CPT inactive, IL-1B inflam inh inactive and LDHA block inactive.
`CC(=O)Nc1ccc(NC(=O)NC(C)c2cccc(Cl)c2)cc1` (configuration not stated) gave LDHA block inactive.
For Cc1cccc(NC(=S)NNC(=O)c2csc3c2CCCC3)c1 the results were TDP1 cell noCPT inconclusive, RORgamma inh inconclusive, VP16 counter inactive, TDP1 cell CPT inconclusive, IL-1B inflam inh inactive and LDHA block inactive.
CCOc1ccc2nc(NC(=O)CS(=O)(=O)c3ccccc3)sc2c1 was read as TDP1 cell noCPT inconclusive, RORgamma inh inactive[0.365 µM], TDP1 cell CPT inactive, IL-1B inflam inh inactive and LDHA block inactive.
Screening CCOc1ccccc1NC(=O)C(=O)CC(=O)c1cccc(OC)c1 returned TDP1 cell noCPT inconclusive, RORgamma inh 3.5µM, VP16 counter 7.9µM, TDP1 cell CPT inconclusive, IL-1B inflam inh inactive and LDHA block inactive.
For CCOC(=O)c1sc(NC(=O)C2CCC2)cc1C the results were TDP1 cell noCPT 20.6µM, RORgamma inh inactive, VP16 counter inactive, TDP1 cell CPT inactive, IL-1B inflam inh inconclusive and LDHA block inactive.
